Measurements: PubChem BioAssay AID1030 (National Center for Advancing Translational Sciences (NCATS), 2008)
About 16,000 (7.3%) of roughly 220,000 compounds were called active. Inconclusive results (about 25%) are left out. Shown is part of a subset that was picked to be rich in actives. A number with no mark means an inactive call. The call rests on the fitted dose curve; in most records, active means well fitted inhibition curve with a large enough effect (not every such curve was filed as active); inconclusive means small, poorly fitted or top-dose-only effect, or another doubt; inactive means no such curve, though single readings can be large or run the other way.

These molecules were tested against Aldehyde dehydrogenase 1A1 (Homo sapiens) (UniProt P00352) (assay: qHTS Assay for Inhibitors of Aldehyde Dehydrogenase 1 (ALDH1A1)). Conditions: Purified ALDH1A1, NADH fluorescence, propionaldehyde substrate; series mostly up to 75.3 µM; activity, negative = inhibition: at the top concentration.
Sequence of Aldehyde dehydrogenase 1A1 (Homo sapiens) (P00352 whole entry, looked up): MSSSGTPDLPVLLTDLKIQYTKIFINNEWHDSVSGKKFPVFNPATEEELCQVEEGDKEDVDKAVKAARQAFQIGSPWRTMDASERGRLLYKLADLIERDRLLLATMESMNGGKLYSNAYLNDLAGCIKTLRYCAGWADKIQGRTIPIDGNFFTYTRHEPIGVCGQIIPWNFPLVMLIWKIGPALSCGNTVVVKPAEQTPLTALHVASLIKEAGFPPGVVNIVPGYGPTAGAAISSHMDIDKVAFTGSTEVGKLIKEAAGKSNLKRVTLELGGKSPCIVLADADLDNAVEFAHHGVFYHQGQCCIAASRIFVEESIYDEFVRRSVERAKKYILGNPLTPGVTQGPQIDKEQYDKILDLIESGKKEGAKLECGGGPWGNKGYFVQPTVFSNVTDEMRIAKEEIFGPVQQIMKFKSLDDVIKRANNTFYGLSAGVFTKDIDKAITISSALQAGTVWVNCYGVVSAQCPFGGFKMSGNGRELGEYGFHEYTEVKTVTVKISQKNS
Potency means the concentration at half of the fitted maximal effect.
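Wherever activity, negative = inhibition is given: plate controls were no enzyme wells and a reference inhibitor.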

SMILES	activity, negative = inhibition	Potency
O=C(CSc1nn(-c2ccc(F)cc2)c(=S)s1)NC1CCS(=O)(=O)C1 (stereo not drawn)	-4.99%	
CC(=O)NCCC(=O)Nc1cc(S(=O)(=O)N2CCOCC2)ccc1N1CCOCC1	0.246%	
O=C(CCN1C(=O)c2ccccc2C1=O)Nc1cccc(F)c1	6.38%	
CCc1ccccc1NC(=O)Cc1cn(C)c2ccccc12	1.76%	
CCOc1cc(N2CCOCC2)c(OCC)cc1NC(=O)C1=NN(c2cccc(C)c2)C(=O)CC1	7.65%	
c1c2c(cc3sc(N4CCCCC4)nc13)OCCO2		20 µM (active)
O=C(N/N=C/c1ccc([N+](=O)[O-])cc1)c1c[nH]c2ccccc12	0.458%	
CCOC(=O)N/N=C/c1cccnc1	14.9%	
COc1ccc(N2C(=O)C(Cc3ccccc3)NC2=S)cc1 (stereo not drawn)	14.4%	
Cc1cc(Cl)ccc1NC(=S)NCCCN1CCCC1=O	6.05%	
C=C1c2cc(CC)ccc2NC(=O)N1c1ccc(C)cc1	-14.3%	
C=CCSC1=C(C#N)C(c2cc(Br)c(O)c(OC)c2)CC(=O)N1 (stereo not drawn)		25.1 µM (active)
Cc1ccccc1OCCOc1ccc([N+](=O)[O-])cc1/C=N/n1cnnc1	1.94%	
Cc1ccc(Cl)cc1NC(=O)COC(=O)CC(C)(C)C		8.91 µM (active)
O=C(CCCOc1ccc(Cl)cc1Cl)NNC(=O)C1CCC1	1.22%	
CCN(CC)C(=O)Cn1cc(S(=O)(=O)CC(=O)NCc2ccc3c(c2)OCO3)c2ccccc21	-3.66%	
Cc1cccc(N2C(=O)SC(N(CC(=O)O)c3cccc(C)c3)C2=O)c1 (stereo not drawn)		14.1 µM (active)
Cc1cccc(N2C(=O)CC(SC(N)=Nc3ccccc3)C2=O)c1 (stereo not drawn)	2.23%	
CN(C)c1nc(N)nc(Cn2nnc(-c3ccc(C(F)(F)F)cc3)n2)n1	6.45%	
COc1ccc(CC(NC(C)=O)C(=O)NC2CCN(C(=O)C3CC3)CC2)cc1OC (stereo not drawn)	5.16%	
O=C(NCCCN1CCN(Cc2ccccc2)CC1)C1CCN(S(=O)(=O)N2CCCC2)CC1	-7.82%	
COc1ccccc1N1CCN(C(=O)CN(Cc2ccc(Cl)cc2)S(C)(=O)=O)CC1	3.38%	
COc1cc(S(=O)(=O)N2CCOCC2)ccc1NC(=O)COc1ccc(N(C)S(=O)(=O)c2ccc(C)cc2)cc1	11.5%	
COc1ccc(Cn2nnc3c(=O)[nH]c(C4CCN(C(=O)c5ccccc5Cl)CC4)nc32)cc1		14.1 µM (active)
S=c1[nH]ccn1-c1ccc(Cl)cc1	-9.08%	
Fc1ccc(Nc2nnns2)cc1		2 µM (active)

SMILES	activity, negative = inhibition	Potency
CC(C)Cc1nc(Cl)c(C#N)c2c1CCC2	-9.07%	
COc1ccc(Br)cc1C(=O)Nc1cccc(C)c1C	-13.1%	
CC(=O)Nc1ccc(S(=O)(=O)Nc2ccc(-c3ccc4nnc(C)n4n3)cc2)cc1	-0.516%	
COC/C=C/C1=CC2=CC(=O)C(C)(OC(=O)CCC(=O)OC)C(=O)C2=CO1 (stereo not drawn)	-2.86%	
Cc1cc(C)c(NC(=S)N2CCCC2C(=O)O)c(C)c1 (stereo not drawn)		22.4 µM (active)
Oc1c(C=Nc2cccc3nsnc23)ccc2ccccc12		2.82 µM (active)
Cc1cccnc1NC(=O)CSc1nnc(COc2ccc(C(C)C)cc2)n1C	9.2%	
CCOc1ccc(S(=O)(=O)Nc2nc3cc(OC)ccc3s2)cc1	-16.8%	
COC(=O)c1nn(-c2cccc(Cl)c2)ccc1=O	-5.16%	
Cc1cccc(NC(=O)c2ccc3nsnc3c2)c1C	-4.39%	
O=S(=O)(NCCc1ccc(F)cc1)c1cccc2cccnc12	-5.69%	
Cc1ccc(N(C(=O)c2sc(C)nc2C)C(C(=O)NC(C)(C)C)c2ccncc2)cc1 (stereo not drawn)	12.4%	
COC(=O)C1=C(C(=O)OC)[C@@H]2N(C)c3ccccc3[C@@]23C[C@@H](C(=O)OC)N(S(=O)(=O)c2cccs2)C3=N1	0.268% [at 13.5 µM]	
COc1cc(NC(=O)c2cccs2)ccc1NC(=O)c1ccccc1Cl	-13.3%	
O=C(Nc1ccncc1)c1cc2ccccc2o1	2.07%	
CC(C)(C)NC(=O)CSC(=Nc1ccccc1F)NC#N		1.26 µM (active)
Nc1nc(NC(=O)/C=C/c2ccc(F)cc2)nn1-c1ccccc1	11.2%	
CCC1(CC)Cc2ccccc2-c2nc3ccccc3c(=O)n21		15.8 µM (active)
CCOC(=O)c1cccc(NC(=O)CCOc2ccccc2)c1	3.3%	
Cc1oc2cc([N+](=O)[O-])c(O)c([N+](=O)[O-])c2c1C(=O)c1ccc(Br)cc1	-15.7%	
CC1(C)CC(=O)C(N=Nc2ccc(S(=O)(=O)N3CCCCCC3)cc2)=C(O)C1		2.51 µM (active)
COc1ccccc1N1CCN(/N=C\C(Br)=C\c2ccccc2)CC1		5.62 µM (active)
Cc1cc(C)cc(NC(=O)N2CCCCCCC2)c1	-1.68%	
Cc1ccc(NC(=O)CC2C(=O)N(Cc3ccccc3)C(=S)N2NC(=O)c2cccc(F)c2)c(C)c1 (stereo not drawn)	2.55%	
O=C(O)c1ccccc1-c1ccccc1C(=O)Nc1nccs1	-6.84%	
CCOC(=O)Cc1cc(=O)[nH]c(=O)[nH]1	9.06%	

SMILES	activity, negative = inhibition	Potency
COc1cc(CN2CCN(Cc3ccc(C)cc3)CC2)c([N+](=O)[O-])cc1OC		17.8 µM (active)
CCCCN(C)CCC(=O)Nc1ccc(Cl)cc1	6.04%	
Cc1cccc(C(=O)N2CCCN(C(=O)c3cccc(C)c3)CC2)c1	-5.29%	
COc1ccc(-c2csc(NC(=O)COC(=O)Cc3ccc(Cl)cc3Cl)n2)cc1	7.91%	
CCOc1ccc(NC(=O)NNC(=O)c2ccc(Cl)cc2Cl)cc1	3.26%	
Cc1cc(C)n(CCNC(=O)CC2C(=O)NCCN2Cc2ccc(C)o2)n1 (stereo not drawn)	-0.0057%	
CCc1nc2oc3ccccc3c(=O)c2c(=O)n1Cc1ccc(OC)cc1	8.05%	
CN(C)c1ccc(/C=N\S(=O)(=O)c2ccccc2)cc1		0.708 µM (active)
Cc1cc(O)ccc1-c1cnc2ccccc2n1		28.2 µM (active)
COc1cccc(-n2c(=O)c3c(C)c(C(=O)N(C)C)sc3n(CC(=O)NCCc3ccc(OC)c(OC)c3)c2=O)c1	7.95%	
C=C/C1=C/Cc2ccccc2[C@H](C[N+](=O)[O-])C(C(=O)OC)(C(=O)OC)C1	-1.98%	
[O-][n+]1onc2c1CCc1[nH]c(-c3ccccc3)nc1-2	16.4%	
Cc1ccc(Cc2cnc(NC(=O)/C(C#N)=C/c3ccc(-c4cccc([N+](=O)[O-])c4)o3)s2)cc1	0.468%	
C/C(=N\NC(=O)c1ccccc1C)c1ccc(N2CCOCC2)cc1	5.33%	
O=C(CN1CCCCC1)Nc1ccccc1Cl	14.8%	
Cc1ccc(-n2[nH]c(C)c(/C=N/N3C(=O)c4cccc5cccc(c45)C3=O)c2=O)cc1	4.67%	
COC(=O)c1ccc(NC(=O)CSc2nnc(-c3ccncc3)n2C)cc1	-10.8%	
O=C(NCc1ccco1)C1CCCN(S(=O)(=O)c2ccccc2)C1 (stereo not drawn)	-4.25%	
COc1ccc(CCNC(=O)CSc2nc3[nH]ncc3c(=O)n2-c2cccc(C(F)(F)F)c2)cc1OC	3.85%	
Cc1nn(CCOc2ccc(Br)cc2)c(C)c1[N+](=O)[O-]	7.31%	
O=C(CSc1nc(-c2ccco2)cc(C(F)(F)F)n1)NCc1cccs1	-0.0855%	
O=[N+]([O-])c1ccccc1SNc1ccccn1		20 µM (active)
O=[N+]([O-])c1cc([N+](=O)[O-])c2cccnc2c1O		25.1 µM (active)
Clc1ccc(-c2ncc3ccccn23)c(Cl)c1	-5.79%	
O=C(C1=C[C@H](c2coc3ccccc3c2=O)C[C@H](OCc2ccc(CO)cc2)O1)N1CCN(Cc2ccccc2)CC1	-12.4%	
COc1ccc(CCN2C(=O)C3CC=C(C)CC3C2=O)cc1OC (stereo not drawn)		17.8 µM (active)

SMILES	activity, negative = inhibition	Potency
CC(C)C(=O)NC(=S)Nc1ccccc1F	-5.01%	
COc1ccc(NC(=O)/C(Cl)=C(/Cl)S(=O)Cc2ccc(C)cc2)cn1 (stereo not drawn)		5.01 µM (active)
O=C(CCC(=O)NNc1nc2ccccc2c2nc(-c3ccccc3)nn12)NCCCN1CCCC1=O	6.86%	
O=C(COC(=O)c1ccc(Cl)nc1)NCc1ccc2c(c1)OCO2	0.469%	
COc1ccc(C(=O)NNS(=O)(=O)c2ccc(C)cc2)cc1	3.99%	
COc1ccc(OC)c(S(=O)(=O)NCCC(C)C)c1		14.1 µM (active)
CC(Oc1ccc(Br)cc1Br)C(=O)NC1CCCC1 (stereo not drawn)		inactive
O=C(CN(Cc1ccccc1)C(=O)c1ccc2c(c1)OCCO2)NCc1ccc2c(c1)OCO2		0.631 µM (active)
O=C(N/N=C/c1ccc(Cl)cc1)c1nc2ccc([N+](=O)[O-])cc2c(=O)[nH]1	-8.44%	
COC(=O)C1=C(C(=O)OC)[C@@H]2N(C)c3ccccc3[C@@]23C[C@@H](C(=O)OC)N(C(=O)c2ccco2)C3=N1	11.6% [at 13.5 µM]	
CCOc1ccc(C(=O)Nc2cccc(SC)c2)cc1	2.45%	
Cn1c(CCC(=O)OCC(=O)NCc2ccccc2Cl)nc(=O)c2ccccc21	-3.28%	
COC(=O)c1cc(NC(=O)CN2CCN(C(C)=O)CC2)cc(C(=O)OC)c1	9.25%	
CCN(CC)S(=O)(=O)c1ccc(N2CCOCC2)c(NC(=O)C2COc3ccccc3O2)c1 (stereo not drawn)	9.44%	
O=C(N/N=C1\CCSC1)c1cc(Cl)ccc1O	5.93%	
CC(=O)Nc1ccc(OCCC[n+]2cccc(C(=O)[O-])c2)cc1	-5.74%	
CCCCCCCCC(=O)NCCOc1ccccc1	3.47%	
NC(N)=NCCCc1cn(CC(=O)N2CCNCC2)nn1	0.974%	
Cc1c(S(=O)(=O)O)ccc(N=Nc2c(O)c(C(=O)O)cc3ccccc23)c1Cl		3.55 µM (active)
CCc1ccc(N2CC(O)=C(c3nc4ccccc4c(=O)[nH]3)C2=N)cc1	-198%	
CCOC(=O)C1=C(C)NC(C)=C(C(=O)OCC)C1c1ccccn1	-5.2%	
COc1cc(/C=N/NC(=O)c2ccccc2)ccc1OS(=O)(=O)c1ccccc1		14.1 µM (active)
Cc1ccccc1CSCC(=O)NC(=O)NC(C)(C)C	9.74%	
CC(C)C(=O)Nc1nnc(Sc2ccc(N(C)C)cc2)s1		25.1 µM (active)
CCOC(=O)N1CCN(Cc2nc(Cc3cccc(C(F)(F)F)c3)no2)CC1	11.4%	
